According to PubChem BioAssay (NCI):
Compounds without any hit were thinned out: in the full panel of roughly 83,000, 20% have a hit.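 Values shown are percent growth following 48 h exposure of cells in 96-well plates to a single concentration of compound; below 10 was considered active.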 Calls of active or inactive are those of the source.

Each compound was assayed on HL-60(TB) leukemia (assay: NCI-60 one-dose screen, 48 h (100 = growth as untreated, 0 = no growth, -100 = all killed)). Conditions: 10 µM unless noted.

| SMILES | growth |
| --- | --- |
| O=C(COc1ccc(/C=C2\Oc3ccc4ccccc4c3C2=O)cc1)c1ccc([N+](=O)[O-])cc1 | 75.9% (inactive) |
| CCOC(=O)c1sc(NC(=O)COc2ccc(/C=C3\Cc4ccc(Cl)cc4C3=O)cc2)nc1C | 98% (inactive) |
| Cc1ccc(C2SCC(=O)N2Cc2ccccc2)cc1 (stereo not given) | 96.1% (inactive) |
| Nc1c(C(=O)Nc2ccccn2)sc2nc3c(cc12)CCCC3 | 5.35% (active) |
| CNC(=O)c1c(NC(=O)c2ccc(C(C)(C)C)cc2)sc2c(CN(C)C)c(O)ccc12 | -33% (active) |
| COc1ccc(OC)c(-c2ccc(-c3ccccc3N)c3[nH]c4ccccc4c23)c1 | 93.4% (inactive) |
| COC(=O)CCCCCCCCC1(C)C=CC(C(C)O)=CC1 (stereo not given) | 99.4% (inactive) |
| COC12C=C/C(=C(/C(=O)OCc3csc(SC)n3)C(=O)CCCCCCCCC3(OC)C=C/C(=C(/C(=O)OCc4cnc(SC)s4)C(=O)CCCCCCCC1)O3)O2 (stereo not given) | 6.46% (active) |
| C=C1C(=O)O[C@H]2[C@H]1CC/C(COC(=O)CCCC(=O)OC/C1=C/CC[C@@]3(C)O[C@H]3[C@H]3OC(=O)C(=C)[C@@H]3CC1)=C\CC[C@@]1(C)O[C@@H]21 | -41.8% (active) |
| COc1nc2c(cc1S(=O)(=O)c1ccccc1)CCc1c-2cnn1-c1ccccc1 | 58.7% (inactive) |
| OCCOCC(F)(F)F | -0.411% (active) |
| C[C@H]1C(=O)C23CCC1C[C@@]21O[C@@H]2C(C)(C)C=CC(=O)C23COC1=O | 97.8% (inactive) |
| COc1ccccc1/C=N\NC(=S)Nc1ccc(F)cc1 | 94.5% (inactive) |
| Cc1[nH]c(C(=O)Nc2ccc(C(N)=O)cc2NC(C)C)c(Cl)c1Cl | 99.7% (inactive) |
| CNC(=O)c1cc(Oc2ccc3nc(NC(=O)c4cc(C(F)(F)F)cc(C(F)(F)F)c4)sc3c2)ccn1 | -12.8% (active) |
| COc1ccc(C(=O)COc2ccc(/C=C3\Oc4ccc(Cl)cc4C3=O)cc2)cc1 | 16.5% (inactive) |
| COc1cccc(C2CC(=O)Nc3cc4c(cc32)CCC4)c1OC (stereo not given) | 10.4% (inactive) |
| CS(=O)(=O)Nc1cccc(-c2ccc3ncnc(Nc4cncc(Cl)c4)c3c2)c1 | 35.5% (inactive) |
| CCCCC1CCCC12NC(=O)NC2=O (stereo not given) | 84.6% (inactive) |
| COc1ccc(/C(=C\c2ccc3c(c2)OCO3)C(=O)Nc2nc3ccccc3s2)cc1OC | 92% (inactive) |

| SMILES | growth |
| --- | --- |
| COC(=O)c1c2c(c[n+]([O-])c1C)C(=O)C=CC2=O | 28.1% (inactive) |
| C=C(C)[C@@H]1CC[C@]2(C(=O)NCCCO)CC[C@]3(C)[C@H](CC[C@@H]4[C@@]5(C)CCCNC(C)(C)[C@@H]5CC[C@]43C)[C@@H]12 | 34.1% (inactive) |
| Cc1c(Cl)cccc1NC(=O)CCCl | 73.6% (inactive) |
| Cc1cc2c(-c3nc4ccccn4c3NC3CCCCC3)c(O)c(O)cc2c(O)c1-c1c(C)cc2c(-c3nc4ccccn4c3NC3CCCCC3)c(O)c(O)cc2c1O | 29.1% (inactive) |
| O=c1cc(-c2ccccc2)[nH]c2ncc(-c3ccc(F)cc3)n12 | 18.9% (inactive) |
| COC(=O)[C@]12CC[C@@H](C)[C@H](C)[C@@H]1C1=CC[C@@H]3[C@@]4(C)C(C=O)=C[C@@](C)(CO)C4=CC[C@@]3(C)[C@]1(C)CC2 | 16.1% (inactive) |
| C=C(C)[C@@H]1CC[C@]2(C(=O)N3CCCNCC3)CC[C@]3(C)[C@H](CC[C@@H]4[C@@]5(C)CCC(=O)C(C)(C)[C@@H]5CC[C@]43C)[C@@H]12 | 67.4% (inactive) |
| CNC(=O)c1cc(Oc2ccc(NC(=O)Nc3ccc(Cl)c(C(C)(C)C)c3)c(F)c2)ccn1 | 46.7% (inactive) |
| CCNC(=O)Oc1ccc(/C(=C(\C)c2ccccc2)c2ccc(OCCCN(C)C)cc2)cc1 | 53.2% (inactive) |
| CC1(C)CC2=C3C=C[C@@H]4[C@@]5(C)CCC(=O)C(C)(C)[C@@H]5CC[C@@]4(C)[C@]3(C)CC[C@@]2(C(=O)O)C[C@H]1O | 23% (inactive) |
| COc1cc(-c2nc(-c3nc4ccccc4[nH]3)cc3c2[nH]c2ccccc23)cc(OC)c1OC | 44.2% (inactive) |
| COc1ccc(-c2cc(-c3nnc(SCC(=O)Nc4ccc(C(C)=O)cc4)n3-c3ccccc3)c3ccccc3n2)cc1OC | 100% (inactive) |
| CC(=O)c1c(C)[nH]c(-c2nc3ccc(N4CCN(C)CC4)cc3[nH]2)c1-c1ccc2c(c1)OCCO2 | -0.621% (active) |
| COP(=O)(OC)C(c1ccc(O)cc1)(c1ccc(O)cc1)c1ccc(O)cc1 | 93.4% (inactive) |
| Nc1ccc2ccc(N)cc2c1 | 97.4% (inactive) |
| N[C@H](CS)C(=O)O | 109% (inactive) |
| CC(C)(CO)N(CCO)CCO | 103% (inactive) |
| CN1CCN(Cc2ccc(NC(=O)c3cccc(C#Cc4c(N)ncc5ccc(F)cc45)c3)cc2C(F)(F)F)CC1 | -53.7% (active) |
| CC(=O)c1sc2sc(C(C)=O)c(C)c2c1C | 90.1% (inactive) |
| CCN1C(=O)N(CC)C2Nn3c(s/c(=C4\C(=O)N(CC(C)C)c5ccccc54)c3=O)=NC21 (stereo not given) | 18.9% (inactive) |
